High-throughput results deposited in PubChem by National Center for Advancing Translational Sciences (NCATS).
HT1080-NT tox: kills 2HG-producing HT-1080-NT fibrosarcoma cells; HT-1080-NT fibrosarcoma viability, CellTiter-Glo ATP luminescence, 48 h; Potency, µM (titrated, usually from 46.1 µM), inactives show at the highest dose activity, negative = less viability, usual class: cytotoxic; 1.6% of 360,000 active; AID 686970;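 also: NT is the 2HG producing partner of a matched IDH1 knockdown line; 0% = DMSO-treated cells and -100% = media-only wells without cells; nearly all actives have a fitted effect of over 55% in size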
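A 48-hour cytotoxicity screen used HT-1080-NT cells plated 2 hours before compound delivery. ATP-based CellTiter-Glo luminescence measured viability, normalized to DMSO and no-cell controls.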
KB-V1 MDR tox: KB-V1 MDR subline cytotoxicity. AID 1347076. 3.4% of 400,000 active. Potency, µM (series often up to 46.1 µM), hits mostly cytotoxic. KB-V1 MDR cells viability, CellTiter-Glo, 72 h; also: nearly all actives have a fitted effect of over 60% in size
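Following 72 h at 37 degrees C with compound, KB-V1 cell viability was read by CellTiter-Glo luminescence, medium being phenol-red-free DMEM plus 10% FBS; concentration-response parameters came from normalized, curve-fitted qHTS data.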
HT1080 IDH1KD tx: kills HT-1080 cells with IDH1 knockdown; Potency, µM (series often up to 46.1 µM), for inactives: top-dose activity, negative = toxicity, hits mostly cytotoxic; HT-1080 IDH1 knockdown viability, ATP luminescence, 48 h; 2% of 360,000 active;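 also: 0% = DMSO wells and -100% = cell-free medium wells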
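Viability of IDH1-knockdown HT-1080 fibrosarcoma cells was assessed by CellTiter-Glo after 48 h at 37 °C with titrated compound; concentration-effect curves were classified by fit quality and response size.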
DT40 TDP1 no CPT: qHTS for Inhibitors of human tyrosyl-DNA phosphodiesterase 1 (TDP1): qHTS in cells in absence of CPT; DT40 Tdp1-/- hTDP1 cells, no CPT, ATP luminescence, 48 h; Potency, µM (highest dose often 46.2 µM), for the others: top-dose activity change, negative = growth inhibition, hits mostly inhibitors; 15% of 420,000 active; also: nearly all actives have a fitted effect of over 55% in size
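Readout: luminescence from CellTiter-Glo after 30 min in the dark at RT. Cells: DT40 Tdp1-/- with stable hTDP1, 400/well. Exposure: compounds alone, ≥48 hr, 37 °C.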
DT40 TDP1 CPT: DT40-hTDP1 cell growth loss with CPT; Potency, µM (highest dose often 46.2 µM), inactives show at the top dose activity change, negative = growth inhibition, hits mostly inhibitors; 12% of 420,000 active; AID 686979; chicken DT40 Tdp1-/-;hTDP1 cells + 20 nM CPT, ATP luminescence, 48 h; also: nearly all actives have a fitted effect of over 55% in size
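Chicken DT40 Tdp1-/- cells stably complemented with human TDP1 were seeded at 400 cells/well in medium containing 20 nM camptothecin, exposed to pin-transferred compounds, and grown at 37 °C for at least 48 hr. Viability was read as ATP luminescence.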
KB-3-1 tox: KB-3-1 parental cell cytotoxicity | KB-3-1 viability, CellTiter-Glo ATP luminescence, 72 h | Potency, µM (top dose mostly 46.1 µM), most hits filed as cytotoxic | 1.4% of 400,000 active; also: nearly all actives have a fitted effect of over 60% in size
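Using CellTiter-Glo luminescence, growth of non-resistant KB-3-1 adenocarcinoma cells is assessed 72 h after pin-tool compound addition at 37 °C. Normalized responses across the concentration series yield fitted curves.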
Active calls of the source: *; i = inactive; u = inconclusive; x = not tested or not shown; [ ] = dose if it differs, or a comment. Rows were chosen to be rich in hits. Some 19% of all compounds tested hit in one or more screens of this group. Calls follow the shape of the dose curve; as a rule, active = well fitted curve in the direction sought with a large enough effect; inconclusive = small, poorly fitted or top-dose-only effect, or another doubt; inactive = no such curve, though single readings can be large; an effect the other way counts as inactive or inconclusive. Unless noted, % is scaled to controls: 0 for no effect and ±100 for the full control effect; potency is read from the fitted curve at half-maximal effect.

SMILES	HT1080-NT tox	KB-V1 MDR tox	HT1080 IDH1KD tx	DT40 TDP1 no CPT	DT40 TDP1 CPT	KB-3-1 tox
CCOC(=O)C1CCN(C(=O)c2ccc3c(c2)sc2nc(-c4ccc(OC)cc4)cn23)CC1	x	x	x	23µM*	23µM*	x
COc1cc(C2=N/C(=C\c3ccccc3)C(=O)O2)cc(OC)c1OC	x	x	x	-4%[9.04 µM]	-21%[9.04 µM]	x
CC(C)c1ccc(NC(=O)c2cn(C3CCCC3)c(=O)c3c2c2ccccc2n3C)cc1	x	i	x	-27%	-26%	i
CC(C)Cn1c(=O)c2ccccc2n2c(CCC(=O)NCc3ccc(Cl)cc3)nnc12	x	x	x	-22%	u	x
C=CCNC(=O)Nc1ccc2nc(C)sc2c1	3%	i	21%	u	16µM*	i
Cc1ccc(CNC(=O)c2c(-c3ccccc3)sc3ccccc23)o1	3%	i	2%	16µM*	u	i
CCCN(CCC)C(=O)Cn1c(=O)n(-c2ccc(Cl)cc2)c(=O)c2c3c(sc21)CCCC3	x	i	x	-2%	-26%	i
CCC(C)(C)C1CCC2(CC1)NC(=O)N(CC(=O)N(C)CCOc1ccc(Cl)cc1)C2=O (stereo not drawn)	1%	u	0%	23µM*	u	i
COc1ccc(S(=O)(=O)N2CCCCC2)cc1NC(=O)CNc1ccccc1C(C)=O	-6%	u	-1%	u	23µM*	i
O=C(Cc1nc2ccccc2[nH]1)c1cccc([N+](=O)[O-])c1	2%	i	-7%	3.7µM*	2.9µM*	u
Cn1cccc1/C=C1/SC(=O)N(CC(=O)N2CCCC2)C1=O	17%	16µM*	12%	-5%	11%	i
CC(=O)c1c(N2CCN(Cc3ccc4c(c3)OCO4)CC2)nc(=S)n(-c2ccccc2)c1C	-2%	i	5%	18µM*	u	i
CN(C)c1ncnc2c1NC1=C(S2)C(=NCCCC(=O)O)CC(C)(C)C1	5%	i	6%	u	21µM*	i
COc1ccc(NC(=S)c2ccncc2)cc1	12%	18µM*	-8%	u	-24%	u
Cc1ccc(-c2nc3cc(Cl)ccc3o2)cc1NC(=O)COc1ccccc1C	x	u	x	11µM*	8.9µM*	u
Cc1cc(C(=O)N(C)CC(=O)Nc2ccccc2C(F)(F)F)c(C)o1	2%	u	-24%	23µM*	16µM*	i
Cc1cccc(C(=O)NCC(=O)N2CCCCCCC2)c1	5%	i	3%	-19%	-10%	i
Cc1ccc(CN(C(=O)COc2cc(C)c(Cl)c(C)c2)c2ccccn2)o1	x	i	x	18µM*	u	i
COc1ccc(CCNC(=O)c2ccc(Cl)cc2)cc1OC	-7%	u	3%	u	-8%	i
C[C@@H](C(=O)NC1CCN(Cc2ccccc2)CC1)N1C(=O)N2CCc3c([nH]c4ccccc34)[C@@]2(C)C1=O	-2%	i	1%	u	23µM*	i
COc1ccc(CNCC(O)(c2ccccc2)c2ccc(F)cc2)cc1 (stereo not drawn)	-27%	i	u	15µM*	21µM*	i
Cn1nc(C(C)(C)C)cc1C(=O)N1CCCCC1c1cc(C(=O)NCc2ccccc2)no1 (stereo not drawn)	-2%	9.2µM*	u	10µM*	10µM*	u
CCOC(=O)c1cc(-c2ccccc2)n(CCC(=O)N2CCN(c3ccc(OC)cc3)CC2)c1C	-6%	u	-9%	23µM*	15µM*	i
CCn1c(=O)n(CC)c2cc(N3CCCCC3)c(NC(=O)Nc3cc(C)cc(C)c3)cc21	x	u	x	6.5µM*	5.8µM*	i
Cn1c(N)c(C(=O)c2ccccc2)c(=O)n(C)c1=O	11%	i	9%	9%	-1%	i
SMILES	HT1080-NT tox	KB-V1 MDR tox	HT1080 IDH1KD tx	DT40 TDP1 no CPT	DT40 TDP1 CPT	KB-3-1 tox
Cc1cc(NC(=O)c2cccnc2)cc(-c2nc3cc(Cl)ccc3o2)c1O	x	i	x	x	x	i
COc1ccc(Br)cc1CNc1ccc(O)cc1	u	i	u	u	u	i
O=S1(=O)N=C(Oc2ccc3ccccc3c2)c2ccccc21	x	i	x	x	x	i
O=C1OCC2=C1C(c1ccc(F)cc1)c1cc3c(cc1N2)OCO3 (stereo not drawn)	0.18µM*	0.15µM*	0.12µM*	0.033µM*	0.16µM*	0.037µM*
CCc1ccc(NC(=O)c2ccc(F)c(S(=O)(=O)N(C)C3CCCCC3)c2)cc1	x	x	x	21µM*	u	x
CC(C)c1nc2ccc(C(=O)NCCCN3CCN(c4cccc(Cl)c4)CC3)cc2o1	x	x	x	21µM*	18µM*	x
CC1=Nc2ccccc2/C1=C(/C)c1c(C)[nH]c2ccccc12	x	i	x	u	-2%	u
CCSc1nnc(SCC(=O)Nc2cc(C)on2)s1	-2%	i	-2%	7%	2%	i
COCC(C)n1c(SCC(=O)NC(=O)Cc2ccccc2)nc2ccccc2c1=O (stereo not drawn)	6%	i	-2%	-21%	u	i
CCc1ccc(NC(=O)CC2C(=O)N(c3ccc(C)cc3)C(=O)N2C2CCCC2)cc1 (stereo not drawn)	x	i	x	21µM*	u	i
COC(=O)Nc1ccc(S(=O)(=O)N2CCCc3ccccc32)cc1	8.9µM*	1.2µM*	1.4µM*	2.3µM*	2.6µM*	1.5µM*
O=C(Nc1ccccc1)C1=C[C@H](c2ccc3c(c2)OCO3)C[C@H](OCc2ccc(CO)cc2)O1	-10%	i	-9%	-20%	-12%	i
